Source: PubChem BioAssay (NCI)
“And” between values parts separate entries of the source, which are not always exact repeats. Equal values may be shown once. This is part of a sample that, as a whole, favours compounds with a hit. Of some 83,000 tested, about 20% had one in any assay.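 The endpoint reported here, percent growth, reads 100 for growth as untreated, 0 for no net growth and -100 for all cells dead.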 The source made the active and inactive calls. How the source made its calls: active means growth percent below 10; inactive means the rest. Where a SMILES comes first, the peptide text is derived from it. [ ]: non-standard residue; d: D form. ξ: configuration not given here. ξV = CC(C)C(N)C(=O)O

What was measured:
Experiment in all cases: NCI-60 one-dose screen, 48 h (100 = growth as untreated, 0 = no growth, -100 = all killed)
NCI-H23 lung = conditions: 10 µM
NCI-H226 lung = conditions: 10 µM
HOP-62 NSCLC = conditions: 10 µM
NCI-H460 lung = conditions: 10 µM
HOP-92 NSCLC = conditions: 10 µM
786-0 renal = conditions: 10 µM
COLO 205 colon = conditions: 10 µM
DU-145 prostate = conditions: 10 µM unless noted
K-562 leukemia = conditions: 10 µM
MALME-3M melanoma = conditions: 10 µM
MDA-MB-231 breast = conditions: 10 µM
RXF 393 renal = conditions: 10 µM unless noted
SF-268 CNS = conditions: 10 µM
SF-295 CNS = conditions: 10 µM
SF-539 CNS = conditions: 10 µM
UACC-257 melanoma = conditions: 10 µM
A549/ATCC NSCLC = conditions: 10 µM
M14 melanoma = conditions: 10 µM
NCI-H522 lung = conditions: 10 µM unless noted

| Structure (SMILES) | growth (NCI-H23 lung) | growth (NCI-H226 lung) | growth (HOP-62 NSCLC) | growth (NCI-H460 lung) | growth (HOP-92 NSCLC) | growth (786-0 renal) | growth (COLO 205 colon) | growth (DU-145 prostate) | growth (K-562 leukemia) | growth (MALME-3M melanoma) | growth (MDA-MB-231 breast) | growth (RXF 393 renal) | growth (SF-268 CNS) | growth (SF-295 CNS) | growth (SF-539 CNS) | growth (UACC-257 melanoma) | growth (A549/ATCC NSCLC) | growth (M14 melanoma) | growth (NCI-H522 lung) |
| --- | --- | --- | --- | --- | --- | --- | --- | --- | --- | --- | --- | --- | --- | --- | --- | --- | --- | --- | --- |
| CCCCCCCCCCCCSC(=NC)NC | 35.4% (inactive) and 54.9% (inactive) | 66.3% (inactive) and 79.1% (inactive) | 76.3% (inactive) and 87.2% (inactive) | 4.19% (active) and 42.7% (inactive) | -1.15% (active) and 36% (inactive) | -23.8% (active) and 62.9% (inactive) | -85.4% (active) and -86.3% (active) | 41.3% (inactive) and 75.6% (inactive) | 3.08% (active) and 2.7% (active) | 40% (inactive) and 72.8% (inactive) | -28.3% (active) and 40.4% (inactive) | 40.9% (inactive) and 70.6% (inactive) | 40.9% (inactive) and 74.9% (inactive) | 4.6% (active) and 65% (inactive) | 29.3% (inactive) and 55.4% (inactive) | 66.4% (inactive) and 98.2% (inactive) | – | – | – |
| COc1cccc2c1C(=O)c1c(O)c3c(c(O)c1C2=O)C[C@@](O)(C(C)=O)C[C@@H]3OC1CC(N)C(O)C(C)O1 (stereo not given in full) | -40.5% (active) | -6.94% (active) | -26.1% (active) | -25.3% (active) | -25.2% (active) | -18.5% (active) | -54.3% (active) | -11.4% (active) | -49.5% (active) | -77.1% (active) | -17.9% (active) | -46.9% (active) | -14.5% (active) | -26.9% (active) | -70.9% (active) | -33.3% (active) | -29.9% (active) | – | – |
| CC(=O)OCC(OC(C)=O)C(OC(C)=O)C(OC(C)=O)C(OC(C)=O)C(/C=N/Nc1ccccc1)=N/Nc1ccccc1 (stereo not given) | 79.9% (inactive) | 72.7% (inactive) | 66.8% (inactive) | 65.2% (inactive) | 79.5% (inactive) | 63.6% (inactive) | 97.1% (inactive) | 78.4% (inactive) | 22.4% (inactive) | 84.5% (inactive) | 58.8% (inactive) | 77% (inactive) | 71.5% (inactive) | 46.6% (inactive) | 89.9% (inactive) | 82.3% (inactive) | – | 82.3% (inactive) | – |
| OCC(O)C(O)C(O)C(/C=N/Nc1ccccc1)=N/Nc1ccccc1 (stereo not given) | 93.1% (inactive) | 91.4% (inactive) | 70.2% (inactive) | 89.9% (inactive) | 75.1% (inactive) | 107% (inactive) | 96.5% (inactive) | 89.1% (inactive) | 67.1% (inactive) | 101% (inactive) | 79.7% (inactive) | 86.7% (inactive) | 75.5% (inactive) | 83.6% (inactive) | 91.3% (inactive) | 104% (inactive) | – | 87.5% (inactive) | 55.5% (inactive) |
| CO[C@H](C(=O)[C@@H](O)[C@@H](C)O)[C@@H]1Cc2cc3cc(OC4CC(OC5CC(O)C(O)C(C)O5)C(O)C(C)O4)c(C)c(O)c3c(O)c2C(=O)[C@H]1OC1CC(OC2CC(OC3CC(C)(O)C(O)C(C)O3)C(O)C(C)O2)C(O)C(C)O1 (stereo not given in full) | -28.9% (active) | 10.8% (inactive) | 7.51% (active) | 2.6% (active) | -1.5% (active) | 2.93% (active) | -67.5% (active) | 24.7% (inactive) | 6.76% (active) | -54.6% (active) | 14.6% (inactive) | 5.86% (active) | 12.3% (inactive) | 19.1% (inactive) | -20.2% (active) | 4.4% (active) | – | – | – |
| CSC1SCC2C(=O)N(C)C(C(C)C)C(=O)OCC(NC(=O)c3cnc4ccccc4n3)C(=O)NC(C)C(=O)N(C)C1C(=O)N(C)C(C(C)C)C(=O)OCC(NC(=O)c1cnc3ccccc3n1)C(=O)NC(C)C(=O)N2C (stereo not given) | -28.2% (active) | -5.57% (active) | -12.4% (active) | 4.33% (active) | -20.3% (active) | -10.6% (active) | -45.3% (active) | -19.5% (active) | -61.8% (active) | -23.1% (active) | -8.05% (active) | -0.0463% (active) | -2.43% (active) | -22.3% (active) | -52.9% (active) | -13.6% (active) | – | – | – |
| O=C1C=C(O)c2ccccc2C1=O.[Ag] | 91.8% (inactive) | – | 98.3% (inactive) | 94.7% (inactive) | – | 104% (inactive) | 78.8% (inactive) | 121% (inactive) | 83.5% (inactive) | 85.3% (inactive) | 89.2% (inactive) | – | 113% (inactive) | 97% (inactive) | 114% (inactive) | 76.2% (inactive) | – | – | – |
| CS(=O)(=O)OC1CC(n2ccc(=O)[nH]c2=O)OC1COC(c1ccccc1)(c1ccccc1)c1ccccc1 (stereo not given) | 106% (inactive) | 104% (inactive) | 106% (inactive) | 112% (inactive) | – | – | – | 99.8% (inactive) | 98.5% (inactive) | 91.9% (inactive) | 106% (inactive) | 105% (inactive) | 103% (inactive) | 110% (inactive) | 105% (inactive) | 102% (inactive) | 101% (inactive) | 88.7% (inactive) | – |
| CC(C)C(NC(=O)CN)C(=O)O (stereo not given) (H-Gly-[ξV]-OH) | 101% (inactive) and 106% (inactive) | 102% (inactive) and 100% (inactive) | 106% (inactive) and 98% (inactive) | 113% (inactive) and 103% (inactive) | 102% (inactive) | 95.1% (inactive) and 106% (inactive) | 117% (inactive) and 113% (inactive) | 107% (inactive) and 110% (inactive) | 92.9% (inactive) and 104% (inactive) | 101% (inactive) and 99.8% (inactive) | 106% (inactive) | 104% (inactive) and 108% (inactive) | 104% (inactive) and 101% (inactive) | 97.4% (inactive) and 101% (inactive) | 103% (inactive) and 106% (inactive) | 110% (inactive) and 101% (inactive) | – | – | 95.9% (inactive) and 89.7% (inactive) |
